For 5 compounds, inhibition results are on record in PubChem BioAssay AID463110 (The Scripps Research Institute Molecular Screening Center, 2010).

The other results are listed elsewhere or left out. A number with no mark means an inactive call. The source made the active and inactive calls.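 The calls were made as follows: active = inhibition of the enzyme GSTO1 above about 75% (limit read from the data); inactive = inhibition below that limit.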

Chain of Glutathione S-transferase omega-1 (Homo sapiens) (P78417 whole entry, looked up): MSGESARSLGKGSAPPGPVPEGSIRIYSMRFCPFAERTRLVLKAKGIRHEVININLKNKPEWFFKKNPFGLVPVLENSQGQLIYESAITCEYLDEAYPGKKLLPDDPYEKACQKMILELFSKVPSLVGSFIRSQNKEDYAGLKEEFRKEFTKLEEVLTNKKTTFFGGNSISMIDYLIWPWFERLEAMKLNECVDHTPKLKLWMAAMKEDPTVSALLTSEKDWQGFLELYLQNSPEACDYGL

The test addresses Glutathione S-transferase omega-1 (Homo sapiens) (UniProt P78417). Description: recombinant GSTO1 blockade by competitive ABPP – biochemical, gel ABPP, SE-Rh probe, percent inhibition, late-stage follow-up (AID 463110). The note with it: recombinant GSTO1, gel ABPP SE-Rh probe fluorescence; at 1 µM; stronger effect = higher value.
In the case of `O=c1cc(CCl)nc2scc(-c3ccccc3)n12`, the inhibition was 82% (active). With `COc1ccc(C(C(=O)NC2CCCCC2)N(C(=O)CCl)c2ccccc2Cl)cc1` (stereo not given), the inhibition is 23%.

On to `CCC1(CC)Cc2ccccc2-c2nc(CCl)[nH]c(=O)c21`, for which the inhibition was 79% (active). Then `O=C(c1[nH]ncc1-c1ccc(Cl)cc1)C1CO1` (stereo not given), with 29%. Then `Cc1ccc(N(Cc2cc(=O)[nH]c3ccccc23)C(=O)CCl)cc1`, with 36%.

The term inhibition denotes the relative decrease from the control value, in per cent.
